The text below walks through data of PubChem BioAssay AID1159606 (Sanford-Burnham Center for Chemical Genomics, 2016).

The structures appear in SMILES notation. About 7,300 (2%) of roughly 360,000 compounds were called active. This is one part of a sample in which actives are shown more often than they occur. No stated cut-off is given here; in the data, active means inhibition above about 50%; inactive means the rest.

This experiment in a line: blockers of TWEAK-induced Fn14 reporter activity – luciferase reporter cells, uHTS, primary screen (AID 1159606). The note with it: TWEAK-stimulated Fn14 reporter cells, luciferase luminescence, 8 h; at 10 µM; stronger effect = higher value. (In a reporter assay the amount or activity of a reporter protein is the signal.)
For `O=C(CN1CCOC1=O)N1CCCC(Nc2ccc(F)c(F)c2)C1` (stereo not given), the inhibition is -4.67% (inactive). On to `Cc1noc(/C=C/c2ccco2)c1S(=O)(=O)N1CCC(C(=O)N2CCc3ccccc32)CC1`, for which the inhibition is 6.06% (inactive).

In the case of `COc1cccc(OC)c1C(=O)Nc1ccc(Cc2ccncc2)cc1`, the inhibition was -17.4% (inactive). Next, `O=C1OC(/C=C/c2ccccc2)=NC/1=C/c1ccco1`: 51% (active). In the case of `CC(=O)c1c(C)[nH]c(C(=O)OCC(=O)Nc2c(C)cccc2C)c1C`, the inhibition was 12.5% (inactive). Next, `Oc1c(Cl)cc(Cl)c(Cl)c1Cc1c(O)c(Cl)cc(Cl)c1Cl`: 64% (active). Turning to `Brc1ccc(-c2nn[nH]n2)cc1`, the inhibition was 5.03% (inactive). Under `S=C(NN=Cc1ccccn1)Nc1ccccn1` stands 105% (active). Consider `CC1(C(=O)Nc2ccc3c(c2)OCCO3)CCN1C(=O)Cc1cc(F)ccc1F` (stereo not given), for which the inhibition was -3.09% (inactive). Under `COc1cc(OC)cc(C(=O)NCCSCc2ccc(Cl)cc2)c1` stands 0.23% (inactive); under `O=C(CCl)NNc1cccc(Cl)n1`, -23.4% (inactive). With `COC(=O)c1ccc2nc(-c3ccc(C)cc3)c(Cc3ccc(OC)cc3C)n2c1`, the inhibition is -18.1% (inactive). On to `O=C(COC(=O)c1ccncc1)c1ccccc1`, for which the inhibition was -3.5% (inactive).

As for `CC(=O)N1CCCc2cc(S(=O)(=O)CCC(=O)N3CCN(c4ccccc4)CC3)ccc21`, the inhibition is -26.2% (inactive). Under `O=[N+]([O-])c1ccc(O)c(/C=N/Nc2ccccc2[N+](=O)[O-])c1` stands 71.5% (active). Take `CN1CCN(c2ccc3c(c2)OC[C@H](Cc2ccccc2)NS3(=O)=O)CC1`: the inhibition is -3.51% (inactive). Under `Fc1ccc(/C=N/n2c(COc3ccccc3)n[nH]c2=S)cc1` stands -16.7% (inactive); under `COC(=O)c1ccc(NS(=O)(=O)c2cc3c4c(c2)C(C)C(=O)N4CCC3)cc1` (stereo not given), 9.82% (inactive); under `CN(C(=O)COC(=O)Cn1cnc2c1c(=O)n(C)c(=O)n2C)C1(C#N)CCCCC1`, -7.55% (inactive). Next, `CCn1c(Cc2ccc(OC)cc2)nnc1SCC(=O)Nc1ccc(N2CCOCC2)cc1`: 4.78% (inactive); `Cc1cccc2nc(CSc3nc4[nH]ncc4c(=O)n3-c3cccc(Cl)c3)cc(=O)n12`: 68.9% (active); `CC(C)C[C@@H]1COc2cc(N3CCC[C@@H]3CO)ccc2S(=O)(=O)N1`: 15.8% (inactive). Under `CC(=O)Cn1cnc2c(cnn2-c2ccccc2)c1=O` stands 4.23% (inactive). With `Cc1cccc(NC(=O)C2CC(=O)OC23CCCC3)c1` (stereo not given), the inhibition was 14.4% (inactive).

Regarding `O=C(CC(O)(C(F)(F)F)C(F)(F)F)Nc1ccc(Cl)c(Cl)c1`, the inhibition is 56.3% (active).

Regarding `CCc1cccc(CC)c1NC(=S)NCc1ccc2[nH]c(C)cc2c1`, the inhibition is 12.3% (inactive). Under `N#Cc1ccccc1NC(=O)c1ccc2c(c1)OCO2` stands -17.5% (inactive). Next, `CCCCCCc1cc2cc(-c3nnc(-c4ccccc4)o3)c(=O)oc2cc1O`: 69.9% (active); `CCC(Sc1nncn1C)C(=O)Nc1nnc(-c2ccc(Cl)cc2)s1` (stereo not given): 2.15% (inactive); `Cc1ccccc1S(=O)(=O)NC(=O)C1(C)CCN1C(=O)C1(c2ccccc2)CCCC1` (stereo not given): 0.78% (inactive).

For the compound `CCCc1c(-c2ccccc2F)ncn1Cc1ccccc1OC`, the inhibition was 2.25% (inactive). Next, `COc1ccc(S(=O)(=O)Nc2ccc3oc(C)c(C(C)=O)c3c2)cc1`: 54.4% (active).

Regarding `COc1cc2nnn(-c3ccncc3)c2cc1OC`, the inhibition is 1.57% (inactive). `O=[N+]([O-])c1ccc(F)cc1Oc1nc(-c2cccnc2)nc2ccccc12`: the inhibition is 55.1% (active).

Regarding `COc1ccc(COC[C@H](CC(C)C)N2CCN(C(=O)c3cccc(C(F)(F)F)c3)CCC2=O)cc1`, the inhibition is 0.93% (inactive). Next, `CSc1nc(-c2ccco2)nn1C(=O)c1ccccc1Cl`: 51% (active). Next, `CCCCN(C(C)=O)c1ccc2c(c1)C1CC2CCN1Cc1ccccc1` (stereo not given): -18% (inactive). Take `O=C(Cc1cccc2ccccc12)NCCC1=CCCCC1`: the inhibition is 99.4% (active). Take `CCOc1ccccc1-c1cc(C(=O)N2CCOCC2)c2ccccc2n1`: the inhibition is -5.73% (inactive).

Consider `Nc1ccc(C(=O)N2CCN(S(=O)(=O)c3ccc(Cl)cc3)CC2)cc1[N+](=O)[O-]`, for which the inhibition was -5.64% (inactive). Next, `CC(C)n1cnc2c(Nc3cccc(Cl)c3)nc(N(CCO)CCCO)nc21`: 54.7% (active); `c1c2c(cc3sc(N4CCCCC4)nc13)OCCO2`: 98.9% (active). Next, `CCNC(=O)C1(C)CCN(Cc2ccc(C(=O)OCC)o2)C1` (stereo not given): 1.05% (inactive); `O=C(O)C(F)(F)C(NCc1ccccc1)c1ccccc1` (stereo not given): -8.01% (inactive). Regarding `COc1ccc2c(c1)CCC/C2=N\OC(=O)c1ccccc1F`, the inhibition was 36.7% (inactive). Consider `COc1cc2c(=O)n(C)c3ccccc3c2cc1OC`, for which the inhibition is -37.3% (inactive). Under `COC(=O)c1onc(-c2c(OC)cc(OC)cc2OC)c1C(=O)OC` stands 10.7% (inactive); under `Cc1c(Cl)cccc1NC(=O)Nc1ccc(C(=O)N2CCCC2)cc1`, 5.68% (inactive).

Turning to `Cc1nnc(OCC(=O)NCCC2=CCCCC2)c2ccccc12`, the inhibition was 8.22% (inactive). On to `O=C(Nc1ccc2c(c1)OCCO2)C1CCCN(c2ncccn2)C1` (stereo not given), for which the inhibition was 67.2% (active). Take `COC(=O)c1cc2n(n1)CCCNC2=O`: the inhibition is -0.66% (inactive).

Consider `O=C(NC1CC1)c1ccc(-c2ccccc2)cc1`, for which the inhibition is -4.49% (inactive). As to `Cc1cc2c(cc1S(=O)(=O)NCc1ccc(Cl)cc1)OCC(=O)N2`, the inhibition was -8.95% (inactive). Under `C/C=C(/C)C(=O)OC1Cc2c(ccc3ccc(=O)oc23)OC1(C)C` (stereo not given) stands 94.7% (active). Under `Cc1cc(C)c(C)c(S(=O)(=O)N[C@@H](C)C(=O)OC(C)C(=O)NC(N)=O)c1C` (stereo not given in full) stands 53.7% (active); under `COC(=O)Nc1ncc(CN2CCCCC2)s1`, 1.88% (inactive); under `CCC1CCCCN1C(=O)Nc1cccc(NC(=O)N2CCCCC2CC)c1` (stereo not given), -4.07% (inactive). Under `Cc1ccc(OCC(=O)Nc2ccccc2Sc2ccc(Cl)cc2)c([N+](=O)[O-])n1` stands 13.7% (inactive); under `CCCCn1nnnc1C(c1ccccc1)N1CCN(c2ccccc2OC)CC1` (stereo not given), -11.6% (inactive). `CCOC(=O)CSc1nnc(NC(=O)c2cccc(S(=O)(=O)N3CCCCC3)c2)s1`: the inhibition was 41.9% (inactive).

Regarding `CC1(C(=O)NNC(=S)NCC2CCCO2)CC1(Cl)Cl` (stereo not given), the inhibition was 5.56% (inactive). Next, `CC(Sc1ncnc2c1cnn2-c1ccccc1)C(=O)Nc1ccc(N2CCOCC2)cc1` (stereo not given): -20.4% (inactive); `COc1ccc(OC)c(C(=O)NC2CCCc3c2cnn3-c2cc(C)cc(C)c2)c1` (stereo not given): -50.2% (inactive); `CCOC(=O)N1CCN(C(=O)Cn2cnc3ccccc3c2=O)CC1`: -13.1% (inactive). Under `CCCCNC(=O)Cn1nc(C)c(S(=O)(=O)N2CCOCC2)c1C` stands 10.8% (inactive); under `Cc1nc2cc(NC(=O)Nc3cccc(F)c3)ccc2n1C`, 81.1% (active); under `Cc1ccc(S(=O)(=O)N2[C@@H](c3cccc4ccccc34)C(C(=O)O)=C[C@H]2C(C)(C)C)cc1`, 14.3% (inactive). Under `Cc1ccc2c(c1)N(CCCC(=O)NCc1cccnc1)C(=O)CO2` stands 7% (inactive).

Turning to `c1ccc(CNc2ncnc3[nH]ncc23)cc1`, the inhibition was 2.58% (inactive). Next, `Cc1ccsc1C(=O)OCC(=O)NCCc1ccccc1`: -22.4% (inactive); `CSc1ncccc1C(=O)Nc1ccc2c(c1)OCO2`: 1.24% (inactive); `COc1ccccc1-n1c(SCC(=O)Nc2ccc(Cl)cc2)nc(O)c(Cc2ccccc2)c1=O`: -7.18% (inactive). With `NC(=O)c1nnsc1-c1ccc(-c2snnc2C(N)=O)cc1`, the inhibition was 16.3% (inactive). Next, `CSc1ncccc1C(=O)Nc1nc2ccc(F)cc2s1`: 76.2% (active). Under `COc1ccc(S(=O)(=O)N2CCCCC2)cc1NC(=O)COc1ccccc1` stands 22.4% (inactive); under `O=C(NC1CCN(S(=O)(=O)c2ccc(F)cc2)CC1)c1ccccc1`, -13.3% (inactive); under `COC(=O)[C@]12CCCCC=C1N(Cc1ccc(Cl)cc1Cl)C(=O)[C@H](CC(=O)NCc1cccc3ccccc13)C2`, 5.94% (inactive). Next, `C/C(CC1CC(C)(C)OC1=O)=N/Nc1nc(-c2ccccc2)cs1` (stereo not given): -29.9% (inactive). For `CC(C)(C)C1CCC(=O)N2CCC[C@]2(c2ccccc2)C1` (stereo not given in full), the inhibition was -2.82% (inactive). `CC(=O)c1ccc(S(=O)(=O)N2CCN(C(=O)/C=C/c3ccc4ccccc4n3)CC2)cc1`: the inhibition is 6.75% (inactive). Under `OCCNCCOc1ccc(Cl)c(Cl)c1` stands 5.07% (inactive); under `O=C(c1ccc2c(c1)C(=O)N(c1ccc(Cl)cc1)C2=O)N1CCN(c2ccccn2)CC1`, -12.4% (inactive); under `CCCCCC(=O)Nc1ccc(-c2cn3cccnc3n2)cc1`, -20.2% (inactive). Next, `c1ccc(-c2noc(-c3cccs3)n2)nc1`: 76.2% (active). Next, `Cc1ccc(-c2nc3ccc(Br)cn3c2Cc2ccccc2C(F)(F)F)cc1`: 5.76% (inactive); `Cn1c(N)c(C(=O)COC(=O)/C=C/c2ccc(OC(F)F)cc2)c(=O)n(C)c1=O`: -0.1% (inactive); `COc1ccc(C(O)c2nc(-c3ccc(OC)nc3)cs2)cc1` (stereo not given): -2.94% (inactive).

With `O=C1/C(=C\c2ccc([N+](=O)[O-])cc2)CS(=O)(=O)C/C1=C/c1ccc([N+](=O)[O-])cc1`, the inhibition is 103% (active). Under `CN(Cc1cn(Cc2ccc(C(F)(F)F)cc2)nn1)C1CN(Cc2cn(Cc3ccc(C(F)(F)F)cc3)nn2)S(=O)(=O)C1` (stereo not given) stands 33.8% (inactive); under `Cn1c(=O)c2c(nc(Br)n2CCSc2nc3ccccc3o2)n(C)c1=O`, 7.06% (inactive).

One may read the inhibition as the change of the read-out against control, counted positive when it falls.
